# DT40 TDP1 no CPT: qHTS for Inhibitors of human tyrosyl-DNA phosphodiesterase 1 (TDP1): qHTS in cells in absence of CPT | hit rate 15% among 420,000 | DT40 Tdp1-/- hTDP1 cells, no CPT, ATP luminescence, 48 h | AID 686978, 2013 | Potency, µM (top dose mostly 46.2 µM), most hits filed as inhibitors; also: nearly all actives have a fitted effect of over 55% in size
#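 Readout: luminescence from CellTiter-Glo after 30 min in the dark at RT. Cells: DT40 Tdp1-/- with stable hTDP1, 400/well. Exposure: compounds alone, ≥48 hr, 37 °C.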
# IL-1B inflam inh: blocks inflammasome-driven IL-1 beta release; activity change, % at 57.5 µM; hit rate 4.7% among 360,000; THP-1 LPS/ATP IL-1B secretion, AlphaLISA, 16 h; hits give low values; in the data active = activity change below about -50%; inconclusive = mostly about -30% to -49%
#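 Secreted IL-1B measured by AlphaLISA bead assay after 16 h compound exposure of THP-1 cells; compounds (final up to 57.5 uM) added 1 h before LPS (250 ng/mL) and ATP (1.25 mM) stimulation; lower signal means less secretion.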
# HT1080 IDH1KD tx: HT-1080 IDH1 knockdown cell toxicity (counter line); HT-1080 IDH1 knockdown viability, ATP luminescence, 48 h; Potency, µM (titrated, usually from 46.1 µM), hits mostly cytotoxic; hit rate 2% among 360,000; AID 686971
#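 IDH1KD HT-1080 cells, 750/well, RPMI + 5% FBS; compound pinned after 2 h settling; 48 h, 37 °C; CellTiter-Glo luminescence; % activity normalised to DMSO and no-cell wells; curves fitted, classed by r2 and efficacy.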
# DT40 TDP1 CPT: DT40-hTDP1 cell growth loss with CPT. Potency, µM (doses to about 46.2 µM), usual class: inhibitors. chicken DT40 Tdp1-/-;hTDP1 cells + 20 nM CPT, ATP luminescence, 48 h. hit rate 12% among 420,000. AID 686979; also: nearly all actives have a fitted effect of over 55% in size
#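 Chicken DT40 Tdp1-/- cells complemented with human TDP1, 400 cells/well, exposed to compounds plus 20 nM camptothecin for at least 48 h at 37 C; viability read as ATP content by CellTiter-Glo luminescence.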
# 12-LOX inh: blocks human arachidonate 12S-lipoxygenase; hit rate 1.1% among 580,000; Potency, µM (series often up to 108 µM), actives largely listed as inhibitors; AID 1671190; purified 12hLO, xylenol orange hydroperoxide absorbance
# Target sequence (P18054 whole entry, looked up): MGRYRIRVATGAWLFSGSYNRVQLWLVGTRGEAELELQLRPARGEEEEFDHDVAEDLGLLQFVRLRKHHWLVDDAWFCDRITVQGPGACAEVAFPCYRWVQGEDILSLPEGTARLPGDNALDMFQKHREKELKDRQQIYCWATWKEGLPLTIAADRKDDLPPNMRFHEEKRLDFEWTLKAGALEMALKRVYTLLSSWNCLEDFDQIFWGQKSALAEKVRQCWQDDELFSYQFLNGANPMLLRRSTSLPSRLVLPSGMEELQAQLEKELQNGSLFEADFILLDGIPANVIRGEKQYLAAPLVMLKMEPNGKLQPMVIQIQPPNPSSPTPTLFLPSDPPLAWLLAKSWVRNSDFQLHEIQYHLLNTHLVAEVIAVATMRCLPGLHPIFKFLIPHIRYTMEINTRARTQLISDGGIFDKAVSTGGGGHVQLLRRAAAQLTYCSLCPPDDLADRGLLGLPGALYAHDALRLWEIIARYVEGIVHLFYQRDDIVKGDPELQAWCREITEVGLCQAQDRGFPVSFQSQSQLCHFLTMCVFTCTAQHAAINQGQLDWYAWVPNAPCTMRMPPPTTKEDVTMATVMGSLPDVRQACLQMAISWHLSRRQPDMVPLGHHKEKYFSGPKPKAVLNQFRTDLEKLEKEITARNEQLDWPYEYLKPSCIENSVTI
#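 Hydroperoxide product was detected by ferrous iron/xylenol orange as the 573 to 405 nm absorbance ratio. Arachidonic acid at 40 uM (final) was turned over for 30 min at room temperature by 150 nM human 12hLO, pH 7.0 Hepes buffer, after 15 min compound preincubation.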
# HT1080-NT tox: kills 2HG-producing HT-1080-NT fibrosarcoma cells | HT-1080-NT fibrosarcoma viability, CellTiter-Glo ATP luminescence, 48 h | Potency, µM (top dose mostly 46.1 µM), usual class: cytotoxic | hit rate 1.6% among 360,000;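 also: NT is the 2HG producing partner of a matched IDH1 knockdown line; nearly all actives have a fitted effect of over 55% in size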
#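 Toxicity toward the 2HG-producing NT line was scored as %Activity, normalised to DMSO and no-cell wells, from CellTiter-Glo luminescence after 48 hours' treatment.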
# Numbers stand for hits; – = inactive; ? = inconclusive; · = no result given. This excerpt belongs to a sample that is enriched for hits. Unless noted, calls follow the shape of the dose curve; as a rule, active = well fitted curve in the direction sought with a large enough effect; inconclusive = small, poorly fitted or top-dose-only effect, or another doubt; inactive = no such curve, though single readings can be large; an effect the other way counts as inactive or inconclusive.
SMILES,DT40 TDP1 no CPT,IL-1B inflam inh,HT1080 IDH1KD tx,DT40 TDP1 CPT,12-LOX inh,HT1080-NT tox
CCOC(=O)c1c(CN2CCN(C)CC2)n(-c2ccccc2)c2cc(Br)c(O)cc12,23.1µM,–,–,?,?,–
COCCNC(=O)CSc1nc2cc3c(cc2c(=O)n1Cc1ccc(C(=O)NCCc2ccc(OC)c(OC)c2)cc1)OCO3,21µM,·,·,8.2µM,–,·
CC(=O)Nc1cc(-c2cccc(C(=O)NCCN(C)C)c2)cn2c(-c3ccc(F)c(Cl)c3)cnc12,1.5µM,–,21µM,2.1µM,?,16µM
CC(=O)N(C1=C(N)C(=O)c2ccccc2C1=O)c1ccccc1,13µM,–,?,23µM,–,–
CCNS(=O)(=O)c1ccc(Br)c(C(=O)OC(C)C(=O)NCC2CCCCC2)c1 (stereo not given),?,–,–,–,–,–
COc1ccc(NC(=O)c2ccccc2SCc2ccc(C#N)cc2)cc1OC,·,·,·,·,35µM,·
Cc1ccc2occ(CC(=O)N(Cc3ccccc3Cl)C3CCS(=O)(=O)C3)c2c1 (stereo not given),23.1µM,·,·,?,–,·
COc1ccc(CN2CC(=O)N(c3cccc(Cl)c3)[C@@H]3CS(=O)(=O)C[C@@H]32)cc1OC,·,·,·,·,–,·
COc1ccc2c(=O)cc(-c3ccccc3F)oc2c1,21µM,-61,–,?,–,–
Cc1ccc(-c2cc(C(=O)N(Cc3ccc(C(C)(C)C)cc3)Cc3ccco3)no2)cc1,13µM,·,·,18µM,–,·
COc1ccc(C)cc1S(=O)(=O)N1CCCC(C(=O)NCc2ccccn2)C1 (stereo not given),–,–,–,–,–,–
Cc1cc(N2CCCC2)nc2ccc(NC(=S)NC(C)C)cc12,16µM,–,–,?,–,–
COc1ccc(Cn2c(C)nc3c(c(=O)c4ccccc4n3C)c2=O)cc1,?,–,–,–,–,–
CCOc1ccccc1CNC(=O)c1nc(-c2ccc(Cl)cc2)n2c1CCCCC2,?,·,·,23.1µM,–,·
CCN(CC(=O)Nc1cc(Cl)ccc1C)C(=O)C1CCCCC1,–,–,–,–,–,–
O=S1(=O)c2cc(Cl)ccc2N2CC[C@H](C2)N1Cc1ccc(Cl)c(Cl)c1,·,·,·,·,–,·
O=c1nc2n(c3ccc(Br)cc13)CCS2,?,–,–,–,–,–
COc1ncccc1CN1C[C@H]2[C@H](C1)[S+](=O)([O-])C(C)(C)C(=O)N2CC1CCOCC1,·,·,·,·,–,·
COc1ccc(CNc2ncnc3ccc(-c4ccc(C(=O)N(C)C)cc4)cc23)c(OC)c1,?,·,·,?,–,·
CCOC(=O)N1CCC(n2c(SCC(=O)N3CCC(C)CC3)nc3ccccc3c2=O)CC1,?,?,–,16µM,–,–
COC(=O)[C@@]12CCCCN1[C@H](c1ccc(-c3cc(C(C)=O)cs3)c(OC)c1)[C@H]1C(=O)N(C)C(=O)[C@H]12,2.91µM,–,–,4.11µM,–,–
Cc1ccccc1-c1cc(C(=O)NCc2ccc3c(c2)OCO3)nn1CC1CC(c2cccc([N+](=O)[O-])c2)=NO1 (stereo not given),?,–,–,–,–,–
COc1ccc(-c2noc(C(=O)NC(C)(C)C)c2[C@H](C)O)cc1,·,·,·,·,–,·
COc1ccc(C2C(C#N)=C(C)NC3=C2C(=O)CC(C)(C)C3)cc1OC (stereo not given),·,·,·,·,–,·
CCN(CC)c1ccc(NC(=O)CSc2nc(-c3cccs3)cc(C(F)(F)F)n2)cc1,?,·,·,?,–,·
SMILES,DT40 TDP1 no CPT,IL-1B inflam inh,HT1080 IDH1KD tx,DT40 TDP1 CPT,12-LOX inh,HT1080-NT tox
N=c1ccn(Cc2cccc(Cl)c2)cc1,2.06µM,?,–,2.59µM,–,–
CC12CCC(C(=O)N(CSC(=S)N/N=C\c3ccccc3)C1=O)C2(C)C (stereo not given),4.61µM,–,–,5.8µM,–,–
O=C(NCCCN1CCOCC1)c1ccccc1N1C(=O)[C@@H]2Cc3c([nH]c4ccccc34)C(c3ccc(F)cc3)N2C1=O (stereo not given in full),15µM,–,–,9.2µM,–,–
CCCCCCn1c(-c2ccco2)nc2oc3cc(OC)ccc3c(=O)c2c1=O,20.6µM,–,–,?,?,–
COc1ccc2nc(SCC(=O)NC3CCCCC3C)[nH]c2c1 (stereo not given),9.2µM,–,?,16µM,–,?
COc1ccc(-c2noc(CC(=O)Nc3cc(OC)ccc3OC)n2)cc1,16.4µM,·,·,23.1µM,–,·
C[C@H]1CCC(=O)N([C@H](CC#N)Cc2ccccc2)CC1,–,–,–,–,–,–
CCCCCCSc1ccc([C@H]2N[C@@](CC(C)C)(C(=O)OC)[C@H]3C(=O)N(C)C(=O)[C@@H]23)cc1OC,18µM,-53,–,?,–,–
CC(C)(C)c1nc(CN2CCOCC2)ccc1O,–,–,–,–,–,–

# High-throughput results from PubChem.
